Experimental data as given in the supplement of paper PMC10849652.
About 7,900 targets were measured; listed, in parts, are those with a hit and a random draw of the rest. About 0.6% of all pairs of compound and target were hits. Values without a mark were called inactive.

Assays:
Test in all cases: log2 fold change, soluble protein after heating vs DMSO (PISA); higher = thermal stabilisation; K562 cells, 10 uM, 30 min; active = over 0.2 and 3.5 SD of the protein, either way, in both replicates (recomputed)
[1] = compound: CC[C@@H]1C(=O)N(C)c2cnc(Nc3ccc(C(=O)NC4CCN(C)CC4)cc3OC)nc2N1C1CCCC1
In short: (§1)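 Thermal stability values are relative to control samples and come from duplicates. They are expressed as log2 fold changes. For measurement, K562 cells (2×10^6 cells/mL) received 10 μM compound for 30 min, and aliquots were heated for 3 min over 48°C-58°C, pooled, and extracted at 4°C in PBS with 0.5% NP-40. Soluble protein, the supernatant after 21,000xg for 90 min, was quantified by TMTpro 16plex LC-MS/MS with equalised channel sums.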

volasertib = compound: CC[C@@H]1C(=O)N(C)c2cnc(Nc3ccc(C(=O)N[C@H]4CC[C@H](N5CCN(CC6CC6)CC5)CC4)cc3OC)nc2N1C(C)C [volasertib]
In short: as §1

[2] = compound: CC[C@H](C)N1C=C(C2=C(C=C(C=C21)C3=CN=C(C=C3)N4CCNCC4)C(=O)NCC5=C(C=C(NC5=O)C)C)C
In short: as §1

epoxomicin = compound: CC[C@H](C)[C@@H](C(=O)N[C@@H]([C@@H](C)O)C(=O)N[C@@H](CC(C)C)C(=O)[C@]1(CO1)C)NC(=O)[C@H]([C@@H](C)CC)N(C)C(=O)C [epoxomicin]
In short: as §1

[3] = compound: CCn1c(C(=O)N(C2CC2)C2CC2)cc2c3c(ncn3C)c(Nc3cc(C)n(C)n3)nc21
In short: as §1

[4] = compound: CCn1cc(-c2ccnc3[nH]c(-c4cccc(CN(C)C)c4)cc23)c(-c2ccc(NC(=O)N(C)C)cc2)n1
In short: as §1

[5] = compound: CN(C)CC(=O)Nc1ccc2[nH]c(=O)c3ccccc3c2c1
In short: as §1

rosiglitazone = compound: CN(CCOC1=CC=C(C=C1)C[C@H]2C(=O)NC(=O)S2)C3=CC=CC=N3 (racemic) [rosiglitazone]
In short: as §1

[6] = compound: CN1C2=C(C3=C1C(=O)N(N=C3)CC4=CC(=CC=C4)N)SC(=C2)S(=O)C
In short: as §1

[7] = compound: CN1CCC(CNc2ccc3ncc(-c4cccc(OC(F)(F)F)c4)n3n2)CC1
In short: as §1

Sequence of UniProt Q12996 (Q12996 whole entry, looked up): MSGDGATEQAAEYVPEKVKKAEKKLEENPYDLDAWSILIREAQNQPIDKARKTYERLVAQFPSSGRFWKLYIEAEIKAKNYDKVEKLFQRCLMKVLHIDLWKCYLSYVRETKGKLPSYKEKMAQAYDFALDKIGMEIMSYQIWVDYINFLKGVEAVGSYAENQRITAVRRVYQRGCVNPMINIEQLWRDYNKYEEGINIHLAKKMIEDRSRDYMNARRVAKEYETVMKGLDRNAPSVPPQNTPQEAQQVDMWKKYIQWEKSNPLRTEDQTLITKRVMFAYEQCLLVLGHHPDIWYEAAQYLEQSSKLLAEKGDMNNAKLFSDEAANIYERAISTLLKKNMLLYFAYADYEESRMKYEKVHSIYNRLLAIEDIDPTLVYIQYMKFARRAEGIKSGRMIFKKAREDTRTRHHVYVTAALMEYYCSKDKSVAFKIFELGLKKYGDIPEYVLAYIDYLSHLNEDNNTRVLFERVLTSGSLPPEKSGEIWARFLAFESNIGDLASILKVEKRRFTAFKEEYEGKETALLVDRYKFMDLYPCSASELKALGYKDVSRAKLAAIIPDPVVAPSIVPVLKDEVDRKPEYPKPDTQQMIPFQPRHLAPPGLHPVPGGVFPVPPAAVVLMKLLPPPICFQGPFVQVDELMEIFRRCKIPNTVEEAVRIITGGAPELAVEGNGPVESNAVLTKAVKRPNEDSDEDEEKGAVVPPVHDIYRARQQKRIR
Sequence of UniProt Q7L3B6 (Q7L3B6 whole entry, looked up): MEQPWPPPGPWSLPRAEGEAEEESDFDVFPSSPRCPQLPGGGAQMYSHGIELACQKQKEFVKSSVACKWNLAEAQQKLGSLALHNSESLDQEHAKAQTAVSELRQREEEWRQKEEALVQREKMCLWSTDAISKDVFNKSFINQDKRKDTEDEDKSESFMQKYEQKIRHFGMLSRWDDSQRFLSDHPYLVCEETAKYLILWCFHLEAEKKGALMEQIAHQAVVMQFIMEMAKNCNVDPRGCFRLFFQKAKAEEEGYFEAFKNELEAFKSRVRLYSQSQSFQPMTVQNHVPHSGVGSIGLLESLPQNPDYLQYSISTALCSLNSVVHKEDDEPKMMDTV
Sequence of UniProt Q14677 (Q14677 whole entry, looked up): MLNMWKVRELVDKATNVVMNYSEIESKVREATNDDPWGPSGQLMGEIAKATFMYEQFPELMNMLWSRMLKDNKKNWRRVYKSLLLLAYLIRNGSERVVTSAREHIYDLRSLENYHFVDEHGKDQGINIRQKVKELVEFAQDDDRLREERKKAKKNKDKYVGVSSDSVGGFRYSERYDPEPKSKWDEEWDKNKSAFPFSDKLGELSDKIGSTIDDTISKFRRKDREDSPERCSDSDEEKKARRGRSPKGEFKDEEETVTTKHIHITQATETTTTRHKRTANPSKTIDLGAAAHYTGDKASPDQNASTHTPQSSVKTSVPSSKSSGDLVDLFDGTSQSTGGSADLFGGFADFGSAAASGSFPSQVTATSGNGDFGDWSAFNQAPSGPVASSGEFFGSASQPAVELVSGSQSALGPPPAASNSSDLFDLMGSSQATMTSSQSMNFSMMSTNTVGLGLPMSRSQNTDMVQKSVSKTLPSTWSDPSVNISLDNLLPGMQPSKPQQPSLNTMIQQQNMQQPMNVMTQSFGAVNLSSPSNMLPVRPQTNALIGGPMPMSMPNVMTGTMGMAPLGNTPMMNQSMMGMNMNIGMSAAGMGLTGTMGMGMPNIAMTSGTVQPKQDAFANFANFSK
Sequence of UniProt Q99653 (Q99653 whole entry, looked up): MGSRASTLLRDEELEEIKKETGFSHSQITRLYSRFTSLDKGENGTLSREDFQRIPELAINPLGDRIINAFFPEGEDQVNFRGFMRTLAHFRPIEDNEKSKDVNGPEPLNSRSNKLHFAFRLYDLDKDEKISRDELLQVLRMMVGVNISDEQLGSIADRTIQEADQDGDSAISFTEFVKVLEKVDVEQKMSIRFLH
Sequence of UniProt P06493 (P06493 whole entry, looked up): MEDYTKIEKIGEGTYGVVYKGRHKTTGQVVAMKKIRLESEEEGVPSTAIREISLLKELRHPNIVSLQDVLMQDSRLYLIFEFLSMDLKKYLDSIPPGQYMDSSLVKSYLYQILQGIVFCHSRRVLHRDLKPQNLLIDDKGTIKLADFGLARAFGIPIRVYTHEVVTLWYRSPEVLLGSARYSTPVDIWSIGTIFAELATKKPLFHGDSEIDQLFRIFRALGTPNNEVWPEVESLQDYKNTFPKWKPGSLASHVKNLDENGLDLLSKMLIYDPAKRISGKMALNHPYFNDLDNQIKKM
Sequence of UniProt Q99439 (Q99439 whole entry, looked up): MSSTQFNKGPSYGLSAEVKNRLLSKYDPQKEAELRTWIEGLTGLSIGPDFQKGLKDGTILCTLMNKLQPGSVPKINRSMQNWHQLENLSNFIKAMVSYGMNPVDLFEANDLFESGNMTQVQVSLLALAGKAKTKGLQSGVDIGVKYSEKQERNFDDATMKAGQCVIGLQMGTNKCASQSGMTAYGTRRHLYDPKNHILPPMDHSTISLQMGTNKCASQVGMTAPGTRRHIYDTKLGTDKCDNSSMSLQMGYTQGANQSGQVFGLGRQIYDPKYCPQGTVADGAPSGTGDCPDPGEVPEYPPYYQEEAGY
Sequence of UniProt A6NHX0 (A6NHX0 whole entry, looked up): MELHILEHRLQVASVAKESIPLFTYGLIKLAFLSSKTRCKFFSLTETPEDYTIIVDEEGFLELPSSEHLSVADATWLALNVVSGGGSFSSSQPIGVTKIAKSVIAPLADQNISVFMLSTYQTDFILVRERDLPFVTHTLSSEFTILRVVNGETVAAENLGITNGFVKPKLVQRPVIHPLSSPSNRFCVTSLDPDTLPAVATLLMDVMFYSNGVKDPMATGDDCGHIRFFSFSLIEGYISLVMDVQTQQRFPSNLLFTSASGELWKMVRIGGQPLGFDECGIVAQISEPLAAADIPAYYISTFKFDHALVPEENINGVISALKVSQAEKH
Sequence of UniProt P14854 (P14854 whole entry, looked up): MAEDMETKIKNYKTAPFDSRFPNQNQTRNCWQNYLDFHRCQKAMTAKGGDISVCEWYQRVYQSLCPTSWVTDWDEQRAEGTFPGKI
Sequence of UniProt Q10570 (Q10570 whole entry, looked up): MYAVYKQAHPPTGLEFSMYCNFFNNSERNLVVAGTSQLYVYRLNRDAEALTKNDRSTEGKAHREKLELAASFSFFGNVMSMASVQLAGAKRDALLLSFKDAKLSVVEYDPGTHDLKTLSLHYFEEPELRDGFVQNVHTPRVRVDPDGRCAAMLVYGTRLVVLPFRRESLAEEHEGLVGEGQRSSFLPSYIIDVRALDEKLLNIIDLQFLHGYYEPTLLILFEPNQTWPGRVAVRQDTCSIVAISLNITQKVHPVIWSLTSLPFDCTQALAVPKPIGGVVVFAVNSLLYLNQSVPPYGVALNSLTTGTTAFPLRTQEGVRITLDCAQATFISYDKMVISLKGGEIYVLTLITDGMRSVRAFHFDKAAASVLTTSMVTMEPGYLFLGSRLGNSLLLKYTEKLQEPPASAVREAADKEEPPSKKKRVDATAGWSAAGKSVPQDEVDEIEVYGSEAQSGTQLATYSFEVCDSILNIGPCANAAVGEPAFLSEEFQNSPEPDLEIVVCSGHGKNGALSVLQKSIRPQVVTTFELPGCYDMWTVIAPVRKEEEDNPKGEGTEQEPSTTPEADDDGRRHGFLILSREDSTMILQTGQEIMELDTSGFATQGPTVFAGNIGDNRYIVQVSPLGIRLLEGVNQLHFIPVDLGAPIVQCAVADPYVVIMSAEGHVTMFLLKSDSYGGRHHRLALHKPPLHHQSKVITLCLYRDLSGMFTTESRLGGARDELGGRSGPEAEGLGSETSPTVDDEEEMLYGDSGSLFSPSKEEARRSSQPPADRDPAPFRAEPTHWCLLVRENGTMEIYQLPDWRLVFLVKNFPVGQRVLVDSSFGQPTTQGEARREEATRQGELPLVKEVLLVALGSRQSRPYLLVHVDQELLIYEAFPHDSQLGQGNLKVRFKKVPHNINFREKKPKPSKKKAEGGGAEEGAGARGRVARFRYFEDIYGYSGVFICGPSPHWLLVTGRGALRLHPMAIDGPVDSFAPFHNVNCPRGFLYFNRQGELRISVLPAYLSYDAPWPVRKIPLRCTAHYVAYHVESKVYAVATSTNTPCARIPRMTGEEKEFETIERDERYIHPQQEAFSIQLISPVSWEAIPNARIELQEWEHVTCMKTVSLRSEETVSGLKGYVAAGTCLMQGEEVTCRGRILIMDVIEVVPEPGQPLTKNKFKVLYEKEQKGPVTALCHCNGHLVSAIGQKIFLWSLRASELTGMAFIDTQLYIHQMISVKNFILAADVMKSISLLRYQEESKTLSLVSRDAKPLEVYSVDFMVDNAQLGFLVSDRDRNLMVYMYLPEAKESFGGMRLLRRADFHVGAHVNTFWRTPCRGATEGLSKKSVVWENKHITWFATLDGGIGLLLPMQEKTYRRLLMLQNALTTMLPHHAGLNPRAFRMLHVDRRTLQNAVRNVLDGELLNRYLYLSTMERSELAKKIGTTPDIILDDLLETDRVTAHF
Sequence of UniProt P10606 (P10606 whole entry, looked up): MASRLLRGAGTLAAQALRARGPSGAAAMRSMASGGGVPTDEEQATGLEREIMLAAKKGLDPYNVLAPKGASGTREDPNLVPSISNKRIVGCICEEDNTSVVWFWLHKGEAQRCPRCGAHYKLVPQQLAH
Sequence of UniProt P19397 (P19397 whole entry, looked up): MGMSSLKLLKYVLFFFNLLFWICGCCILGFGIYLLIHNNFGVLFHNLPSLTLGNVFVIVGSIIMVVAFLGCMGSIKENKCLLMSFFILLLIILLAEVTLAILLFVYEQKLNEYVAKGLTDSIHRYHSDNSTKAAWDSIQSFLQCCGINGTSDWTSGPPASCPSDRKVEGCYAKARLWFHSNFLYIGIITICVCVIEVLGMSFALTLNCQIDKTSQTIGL
Sequence of UniProt Q5JTJ3 (Q5JTJ3 whole entry, looked up): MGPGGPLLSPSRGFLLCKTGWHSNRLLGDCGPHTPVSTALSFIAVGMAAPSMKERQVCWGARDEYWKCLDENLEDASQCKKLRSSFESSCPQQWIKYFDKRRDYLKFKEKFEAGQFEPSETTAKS

Target	log2 fold change [1]	log2 fold change (volasertib)	log2 fold change [2]	log2 fold change (epoxomicin)	log2 fold change [3]	log2 fold change [4]	log2 fold change [5]	log2 fold change (rosiglitazone)	log2 fold change [6]	log2 fold change [7]
CD53 (UniProt P19397)	0.183	-0.103	-0.049	-0.02	0.004	-0.092	-0.007	0.074	-0.051	-0.06
CHP1 (UniProt Q99653)	-0.069	-0.036	0.033	0.061	-0.006	-0.007	0.063	-0.005	0.034	-0.028
CPSF1 (UniProt Q10570)	0.053	-0.105	0.031	-0.038	-0.02	0.026	-0.104	0.011	0.116	0.165
CASTOR2 (UniProt A6NHX0)	0.025	0.254	-0.042	0.061	-0.024	0.123	-0.035	0.034	-0.022	0.066
COA6 isoform 2 (UniProt Q5JTJ3)	0.045	0.04	-0.004	0.079	-0.069	0.045	-0.023	-0.055	-0.16	0.022
COPS3 (UniProt Q9UNS2)	0.001	-0.017	-0.001	0.054	0	-0.014	-0.017	0.007	-0.038	-0.03
CPSF6 isoform 2 (UniProt Q16630)	0.016	0.02	0.016	-0.014	-0.037	-0.036	-0.062	0.008	0.004	-0.014
CNN2 (UniProt Q99439)	-0.149	-0.354 (active)	0.058	0.106	-0.044	0.03	0.023	0.063	0.012	-0.055
CLINT1 isoform 3 (UniProt Q14677)	0.17	0.047	-0.01	-0.038	-0.006	0.042	-0.06	-0.055	0.075	0.259 (active)
CDC37L1 (UniProt Q7L3B6)	-0.14	-0.199	0.059	0.029	0.02	0.091	-0.054	0.005	0.001	-0.048
CHKA (UniProt P35790)	0.22	0.161	-0.077	0.127	-0.001	0.203	0.043	0.044	-0.082	0.187
CDK1 (UniProt P06493)	-0.03	-0.05	0.017	0.055	-0.002	0	0.03	0.032	0.005	-0.108
COX5B (UniProt P10606)	0.06	-0.02	-0.047	0.192	-0.051	-0.043	-0.013	-0.01	-0.037	0.541 (active)
COX6B1 (UniProt P14854)	0.036	0.023	-0.013	0.333	0.046	-0.014	-0.081	0.013	-0.054	0.038
CSTF3 (UniProt Q12996)	0.061	0.091	-0.028	-0.029	0	-0.038	-0.002	0.003	-0.048	0.13
